Screens (PubChem)
Gal4-VP16 FLuc: counter-screen for ROR gamma inhibitors: Gal4-VP16 reporter | Drosophila S2 Gal4-VP16 UAS-luciferase, luminescence, 20 h | Potency, µM (doses to about 53.6 µM), for inactives: at the top dose activity, negative = inhibition, actives largely listed as inhibitors | 310,000 tested, 3.5% active | AID 2546;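 also: Gal4-VP16 expression switched on by copper sulfate through the metallothionein promoter; potency is read from the fitted curve at half-maximal effect; % is scaled to controls: 0 for no effect and ±100 for the full control effect; nearly all actives have a fitted effect of over 50% in size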
RORgamma inh: blocks mouse ROR gamma transcriptional activity; 310,000 tested, 5.4% active; Potency, µM (series often up to 53.6 µM), for the others: at the highest dose activity change, negative = inhibition, usual class: inhibitors; P51450; Drosophila S2 Gal4-RORgamma UAS-luciferase reporter, 20 h; also: potency is read from the fitted curve at half-maximal effect; % is scaled to controls: 0 for no effect and ±100 for the full control effect; nearly all actives have a fitted effect of over 60% in size
Target sequence (P51450 whole entry, looked up, the tested form may be a part): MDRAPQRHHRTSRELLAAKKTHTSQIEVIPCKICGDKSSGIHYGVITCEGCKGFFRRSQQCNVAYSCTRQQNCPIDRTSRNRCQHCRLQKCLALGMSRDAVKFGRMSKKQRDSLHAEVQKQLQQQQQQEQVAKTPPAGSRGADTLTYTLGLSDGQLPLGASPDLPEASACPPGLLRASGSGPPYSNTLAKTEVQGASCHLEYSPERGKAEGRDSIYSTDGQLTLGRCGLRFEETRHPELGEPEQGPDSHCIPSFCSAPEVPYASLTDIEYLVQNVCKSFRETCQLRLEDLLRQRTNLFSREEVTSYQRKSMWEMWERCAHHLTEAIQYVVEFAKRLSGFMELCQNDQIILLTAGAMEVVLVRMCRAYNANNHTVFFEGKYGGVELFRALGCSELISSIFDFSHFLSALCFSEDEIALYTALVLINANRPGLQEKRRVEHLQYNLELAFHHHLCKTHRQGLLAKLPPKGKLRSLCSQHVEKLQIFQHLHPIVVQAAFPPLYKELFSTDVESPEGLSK
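ROR gamma transcriptional activity was tracked as Gal4-UAS luciferase output in stably transfected Drosophila Schneider cells, with compound added 1 hr before 700 uM copper sulfate induction and a 20 hr ambient-temperature incubation.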
ELG1 DNA repair: inhibitors of ELG1-dependent DNA repair in HEK293T cells; AID 504467; HEK293T ELG1-luciferase reporter, luminescence, 16 h; DNA damage induced by 5-fluorouridine; 330,000 tested, 2.3% active; Potency, µM (highest dose often 46.1 µM), without a hit: top-dose activity change, negative = inhibition, usual class: inhibitors; also: potency is read from the fitted curve at half-maximal effect; % is scaled to controls: 0 for no effect and ±100 for the full control effect; nearly all actives have a fitted effect of over 55% in size
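DMSO vehicle served as the neutral condition. Each well held 2,000 cells given 5-fluorouridine plus compound; after 16 hr at 37 °C/5% CO2, ONE-Glo was added and luciferase measured 30 min later.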
p53 reactivator: mutant p53 re-activation in reporter cells | H1299 p53-A138V BP100-luciferase reporter, luminescence, 24 h | Potency, µM (top dose mostly 92.2 µM), for inactives: at the highest dose activity change, positive = activation, actives largely listed as activators | 320,000 tested, 0.063% active; also: potency is read from the fitted curve at half-maximal effect; % of control where 0% means no effect; nearly all actives have a fitted effect of over 45% in size
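H1299 (p53-null), stable ts p53-A138V + BP100-Luc; 1000 cells/well, Opti-MEM/10% FBS; cpd 4 pt, 1:5; 24 h, 37 deg C, 5% CO2; detection reagent 10 min RT; luminescence.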
BRCA1 expr act: increases BRCA1 expression | Potency, µM (highest dose often 46.1 µM), for inactives: at the highest dose activation, most hits filed as activators | MCF7-BRCA1-FFLuc reporter, luminescence, 48 h; response scale: scaled: vehicle 0%, 10 µM genistein 100% | 380,000 tested, 1.1% active; also: potency is read from the fitted curve at half-maximal effect; nearly all actives have a fitted effect of over 80% in size
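MCF7-BRCA1-FFLuc cells, 2000/well in phenol-red-free MEM, attached 2 h then treated 48 h at 37 C. Luciferase luminescence read 15 min after reagent; normalized to genistein maximum activation (10microM) and DMSO, concentration-response fitted.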
Giardia kill: kills Giardia lamblia; Giardia lamblia trophozoite viability; activity change, % at 7.66 µM, hits read low; 340,000 tested, 0.15% active; AID 540267; in the data active = activity change below about -80%; inconclusive = between about -30% and that limit;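 also: parasites exposed to compound for two days anaerobically before the ATP read; % is scaled to controls: 0 for no effect and ±100 for the full control effect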
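Media and compound were dispensed first, then trophozoites at 100 cells/well; plates sat 48 hrs at 37 deg C without oxygen before ATP luminescence reagent was added and read after 15-30 min at room temperature.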
An asterisk follows results filed as active; ? = inconclusive; / = not tested or not shown; [ ] = dose if it differs, or a comment. Compounds with a hit are over-represented: about 7.6% of the library has one in this group of screens. Unless noted, calls follow the shape of the dose curve; as a rule, active = well fitted curve in the direction sought with a large enough effect; inconclusive = small, poorly fitted or top-dose-only effect, or another doubt; inactive = no such curve, though single readings can be large; an effect the other way counts as inactive or inconclusive.

SMILES	Gal4-VP16 FLuc	RORgamma inh	ELG1 DNA repair	p53 reactivator	BRCA1 expr act	Giardia kill
CN1CCN(C(=O)/C(=C/c2ccccc2Cl)NC(=O)c2ccccc2)CC1	1.4%	-2.3%	2.4%	-3.2%	1.0%	-21.0
COc1ccccc1NC(=O)/C(C#N)=C/c1cccn1C	/	/	/	/	-6.8%	-17.5
CN1/C(=C\C(=O)COC(=O)CN2C(=O)C3CC=CCC3C2=O)C(C)(C)c2ccccc21 (stereo not drawn)	4.47µM*	?	-19.4%	0.4%	-9.5%	-2.1
COCCNc1ncnc2c1cnn2Cc1ccccc1Cl	4.0%	19.0%	-23.8%	-2.8%	-47.3%	-1.6
O=C1[C@@H]2Cc3c([nH]c4ccccc34)C(c3ccccc3)N2C(=O)CN1C1CCN(Cc2ccccc2)CC1 (stereo partly drawn)	?	2.82µM*	-14.2%	3.3%	-87.1%	-14.2
CC(=O)COc1cccc2ccc(/C=C/c3ccc(Br)s3)nc12	-5.6%	?	4.3%	/	-27.3%	17.4
CC12CCC(C(=NO)C1=O)C2(C)C (stereo not drawn)	/	/	/	/	-11.8%	11.7
CC1CCCC(C)N1C(=O)COC(=O)c1c[nH]c2ccccc12 (stereo not drawn)	/	/	?	?	21.6%	56.0
CC1(C)Cc2c(c(N3CCOCC3)nc3sc(-c4ccc(C(=O)O)o4)c(N)c23)CO1	2.9%	?	2.59µM*	-4.1%	-18.6%	-2.5
COc1cc2c(cc1OC)C1=NC(=O)CN1C(SCc1ccccc1C)=N2	-4.0%	?	10.3µM*	1.1%	-3.9%[1.84 µM]	-16.1
CN(CC(=O)NCc1ccco1)CC(=O)Nc1c(Cl)cccc1Cl	/	/	-1.3%	-5.3%	8.7%	0.1
COc1ccc(CCNC(=O)c2ccccc2NC(=O)C2=C(C)OCCS2)c(OC)c1	-5.1%	?	18.3µM*	2.5%	2.6%	-20.8
Cn1c(SCC(=O)c2ccccc2)nnc1-c1ccncc1	25.2%	10.1%	?	5.1%	22.2%	2.4
COC(=O)N/N=C\c1ccc(OC/C=C/c2ccccc2)c(OC)c1	-10.1%	17.5%	-0.9%	1.4%	-11.7%	-13.8
O=C(NC(=S)Nc1cc(C(F)(F)F)ccc1N1CCOCC1)c1ccco1	11.2µM*	1.41µM*	5.0%	-7.2%	-41.8%	3.1
CCOc1ccc(-c2ccc(SCC(=O)Nc3nnc(CC)s3)nn2)cc1	-16.2%	?	?	21.5%	?	?
CN1C2CCC1/C(=C/c1cccn1C)C(=O)/C2=C\c1cccn1C	-12.8%	4.6%	?	-23.1%	-7.5%	-5.6
CN1/C(=C\C(=S)NC(=O)c2ccccc2Cl)C(C)(C)c2ccccc21	20µM*	7.94µM*	2.7%	-0.4%	-60.3%	-1.3
O=C(CSc1ncnc2c1cnn2-c1ccccc1)NCC1CCCO1 (stereo not drawn)	/	/	-12.5%	-2.0%	-28.7%	2.1
CC(=O)N(Cc1nc2sc(C)c(C)c2c(=O)[nH]1)C1CCCC1	?	10µM*	-7.7%	1.3%	-19.2%	-2.6
CC[C@H](C)[C@H](NC(=O)[C@H](CO)NC(=O)[C@@H](NC(=O)[C@H](CO)NC(=O)[C@@H](NC(=O)[C@H](CC(N)=O)NC(=O)[C@H](Cc1ccccc1)NC(=O)[C@H](CO)NC(=O)[C@H](CS)NC(=O)[C@H](CC(N)=O)NC(=O)[C@H](CCCCN)NC(=O)[C@@H](NC(=O)[C@H](CCC(=O)O)NC(=O)CN)[C@@H](C)CC)[C@@H](C)CC)[C@@H](C)O)C(=O)N[C@@H](CCCN=C(N)N)C(=O)O	-1.5%	-5.7%	/	/	/	/
Cc1ccc(S(=O)(=O)CNC(=S)c2ccc3ccccc3c2)cc1	?	11.2µM*	8.7%	6.2%	26.6%	6.0
O=C(COc1c(Br)cc(Br)c2cccnc12)Nc1ccccc1F	20µM*	?	-0.4%	16.3%	-45.6%	4.7
CC1CC(C)(C)NCc2ccccc21 (stereo not drawn)	-1.2%	-7.1%	-2.5%	-6.7%	2.6%	1.3
C=C(C)COc1ccc(-c2ncncc2-c2ccccc2OC)c(O)c1	?	-44.0%	-13.5%	-4.7%	-39.5%	33.9
SMILES	Gal4-VP16 FLuc	RORgamma inh	ELG1 DNA repair	p53 reactivator	BRCA1 expr act	Giardia kill
COC(=O)c1scc(C#N)c1N/N=C(\C#N)S(=O)(=O)c1ccc(Cl)cc1	-28.0%	?	?	-4.6%	-11.9%	-1.4
COC(=O)c1[nH]c2ccc(F)cc2c1NC(=O)CCN1CCN(Cc2ccc3c(c2)OCO3)CC1	-1.8%	0.0%[10 µM]	-21.6%	0.0%	-25.3%	12.8
NNc1nnc2c3cc(F)ccc3n(CCc3ccccc3)c2n1	-3.8%	?	11.6µM*	25.4%	-78.0%	-18.1
COc1ccccc1CNC(=O)C1=C(C)C(=O)OC12CCC(C)CC2 (stereo not drawn)	2.1%	-17.1%	-5.1%	-4.8%	-10.1%	8.2
Cc1ccc2c(c1)nnn2C1CCN(S(=O)(=O)c2ccc3ccccc3c2)CC1	28.9%	?	?	-0.7%	-1.7%	13.4
CCCC(C)NC(=O)COc1ccc(S(=O)(=O)N2CCCC2)cc1 (stereo not drawn)	-2.3%	13.4%	-8.3%	2.7%	-0.4%	-10.9
COC(=O)c1c(C)[nH]c(C(=O)C(C)OC(=O)c2c(C)noc2C)c1C (stereo not drawn)	/	/	-10.9%	0.5%	-26.4%	1.0
CC1CCCCC12NC(=O)N(CC(=O)NC1CCCc3ccccc31)C2=O (stereo not drawn)	1.1%	-7.2%	12.1%	-5.7%	-1.2%	0.2
S=C(Nc1ccc2nsnc2c1)NC1CCCCC1	5.01µM*	2.51µM*	?	?	?	-3.4
CCCCCCCC(=O)N/N=C(\C)c1ccc(N)cc1	-14.8%	19.3%	2.5%	-0.4%	/	/
CCOC(=O)c1ccc(NC(=S)N(CCN2CCCCCC2)Cc2cccs2)cc1	?	12.6µM*	?	0.3%	-35.2%	-21.1
COc1ccc2c(Cl)c(-c3nnc(SCC(N)=O)n3C)sc2c1	3.2%	45.8%	0.1%	0.0%	29.9%	-1.1
COc1ccc(C(=O)c2c(N)sc3c2CCN(C(=O)OC(C)(C)C)C3)cc1	8.0%	4.4%	23.1µM*	-3.6%	7.6%	-8.4
COC(=O)c1ccc(NC(=S)NC(=O)C2CCC2)cc1	?	11.2µM*	?	11.7%	40.6%	-12.8
O=C(N/N=C/c1cn[nH]c1-c1ccc(F)cc1)c1ccncc1	-8.7%	-12.6%	-12.6%	-4.1%	14.1%	7.1
CCC(CO)Nc1ncnc2onc(-c3ccc(F)cc3)c12 (stereo not drawn)	-2.3%	22.8%	-1.6%	-2.8%	-9.9%	-28.0
Cc1nc2c(sc3nc(N4CCOCC4)c4c(c32)CC(C)(C)OC4)c(-c2ccccc2)c1C(=O)O	1.5%	33.4%	3.66µM*	-3.4%	-28.3%	-11.9
Cc1ccc(Sc2c(C=O)c3ccccc3n2C)cc1	?	32.0%	5.8µM*	-12.2%	-61.5%	0.0
COc1ccc(N2CCN(C(=O)CSc3nc4c(c(=O)n(C)c(=O)n4C)n3C(C)C)CC2)cc1	2.0%	34.0%	20.6µM*	0.9%	-29.5%	7.3
O=C(O)c1ccc(N=Cc2c(O)ccc3oc4c(c23)CCCC4)cc1	-2.9%	-41.4%	?	-0.8%	-9.1%	-2.9
COc1cc2c(cc1OC)CN(C(=O)c1cc(COc3ccccc3SC)on1)CC2	/	/	/	/	3.9%	/
Cn1cccc1C(=O)NCCc1ccc(Cl)cc1	15.0%	?	?	23.5%	7.08µM*	-29.6
